Experimental data published in PubChem BioAssay AID1963322 (National Center for Advancing Translational Sciences (NCATS), 2024).
Inconclusive results are not listed. Entries that show only a call come without a potency. The source made the active and inactive calls. Calls follow the shape of the full dose curve.

Molecular target: cAMP-dependent protein kinase catalytic subunit alpha (Homo sapiens) (UniProt P17612)
Assay: Protein Kinase A (PKA-HiBiT) SDR gain of signal screen
Conditions: PKA-HiBiT structural dynamics response (SDR), luminescence gain of signal; series mostly up to 32.9 µM
Method in brief: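 Gain of luminescent signal after Nano-Glo HiBiT detection (10 min, RT) was the read-out. Beforehand, compounds were incubated 30 min at room temperature in the dark with 10 nM final PKA-N-HiBiT, with H-89 as positive control.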

| Compound | Potency |
| --- | --- |
| COc1ccc(-n2c(SCC#N)nc3sc4c(c3c2=O)CCCC4)cc1 | inactive |
| O=C(O)C1(Cc2cccc(Nc3nccs3)n2)CCC(Oc2cccc(Cl)c2F)CC1 (configuration not stated) | 14.5 µM (active) |
| COc1cc2ncnc(-n3nc(-c4ccccn4)nc3N)c2cc1OC | inactive |
| CCN1/C(=C\C(C)=O)Sc2ccc(OC)cc21 | inactive |
| Cc1c(Cl)cccc1S(=O)(=O)Nc1nc(NCCc2ccccc2)nc2c1CN(Cc1ccccc1)CC2 | inactive |
| NC1CCC(Nc2nc(Nc3ccc(C(=O)N4CCCCC4)cc3)c3ncn(-c4cccc(F)c4)c3n2)CC1 (configuration not stated) | 11.5 µM (active) |
| C[C@@H]1CN(CC(=O)Nc2ccc3c(c2)Cc2cccc(-c4cc(=O)cc(N5CCOCC5)o4)c2S3)C[C@H](C)O1 | inactive |
